# Only some compounds are listed: those with a hit (about 18% of all), similar ones and a draw of the others.
# TDP1 block – inhibitors of human tyrosyl-DNA phosphodiesterase TDP1; recombinant TDP1, AlphaScreen DNA substrate cleavage; Potency, µM (series often up to 130 µM), for inactives: at the top dose activity change, negative = inhibition, most hits filed as inhibitors; 350,000 compounds, 0.28% hits; AID 485290; note: potency is the fitted concentration of half-maximal effect; % is set by controls: 0 for no effect and ±100 for the full control effect; nearly all actives have a fitted effect of over 40% in size
# Target sequence (Q9NUW8 whole entry, looked up): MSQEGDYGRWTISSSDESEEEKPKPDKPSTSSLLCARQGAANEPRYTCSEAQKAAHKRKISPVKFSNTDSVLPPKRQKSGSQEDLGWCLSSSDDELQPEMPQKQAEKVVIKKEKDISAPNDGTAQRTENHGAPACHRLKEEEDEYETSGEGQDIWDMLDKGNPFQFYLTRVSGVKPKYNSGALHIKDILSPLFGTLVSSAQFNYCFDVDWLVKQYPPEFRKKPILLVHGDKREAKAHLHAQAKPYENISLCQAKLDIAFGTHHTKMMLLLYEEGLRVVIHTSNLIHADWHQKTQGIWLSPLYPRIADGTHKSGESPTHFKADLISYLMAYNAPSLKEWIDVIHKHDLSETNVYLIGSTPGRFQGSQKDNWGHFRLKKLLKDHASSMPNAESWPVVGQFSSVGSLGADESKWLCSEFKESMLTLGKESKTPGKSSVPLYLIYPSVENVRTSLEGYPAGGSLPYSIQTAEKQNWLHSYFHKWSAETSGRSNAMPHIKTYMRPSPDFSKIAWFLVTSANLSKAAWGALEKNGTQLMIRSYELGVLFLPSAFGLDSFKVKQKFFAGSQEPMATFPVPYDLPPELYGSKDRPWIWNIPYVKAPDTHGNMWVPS
#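 Recombinant human Tdp1 (E. coli-expressed, 1 nM final) preincubated with compounds 15 min at room temperature, then 5'-biotin/3'-phosphotyrosine-FITC DNA substrate (15 nM final) added for 5 min. AlphaScreen beads (10 ug/ml final) added 10 min; cleavage lowers signal.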
# DT40 TDP1 no CPT – qHTS for Inhibitors of human tyrosyl-DNA phosphodiesterase 1 (TDP1): qHTS in cells in absence of CPT | DT40 Tdp1-/- hTDP1 cells, no CPT, ATP luminescence, 48 h | Potency, µM (titrated, usually from 46.2 µM), inactives show top-dose activity change, negative = growth inhibition, actives largely listed as inhibitors | 420,000 compounds, 15% hits; note: potency is the fitted concentration of half-maximal effect; % is set by controls: 0 for no effect and ±100 for the full control effect; nearly all actives have a fitted effect of over 55% in size
#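 A cellular qHTS used chicken DT40 cells lacking endogenous Tdp1 but carrying stably transfected human TDP1. Compounds were applied without camptothecin, and cell growth kinetics were judged by ATP-dependent luminescence after ≥48 hr.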
# DT40 TDP1 CPT – growth inhibition of DT40 Tdp1-/-;hTDP1 cells with camptothecin (screen for TDP1 inhibitors); 420,000 compounds, 12% hits; Potency, µM (top dose mostly 46.2 µM), without a hit: at the top dose activity change, negative = growth inhibition, actives largely listed as inhibitors; chicken DT40 Tdp1-/-;hTDP1 cells + 20 nM CPT, ATP luminescence, 48 h; note: potency is the fitted concentration of half-maximal effect; % is set by controls: 0 for no effect and ±100 for the full control effect; nearly all actives have a fitted effect of over 55% in size
#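 Chicken DT40 Tdp1-/- cells stably complemented with human TDP1 were seeded at 400 cells/well in medium containing 20 nM camptothecin, exposed to pin-transferred compounds, and grown at 37 °C for at least 48 hr. Viability was read as ATP luminescence.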
# IL1B secr inh – inhibitors of inflammasome signaling (IL-1 beta secretion); THP-1 LPS/ATP IL-1B secretion, AlphaLISA, 16 h; hits give low values; activity change, % at 57.5 µM; 360,000 compounds, 4.7% hits; AID 743279; in the data active = activity change below about -50%; inconclusive = mostly about -30% to -49%; note: % is set by controls: 0 for no effect and ±100 for the full control effect
#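 THP-1 cells pretreated 1 hr with compounds (up to 57.5 uM final), then stimulated with LPS (250 ng/mL final) plus ATP (1.25 mM final); secreted IL-1B measured by AlphaLISA after 16 hr, decreased signal indicating inhibition.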
# HepG2 viability – kills HepG2 cells in TGF-b inhibitor counter-screen. HepG2 CAGA-GFP viability, ATP luminescence, 18 h. Potency, µM (doses to about 46.1 µM), without a hit: at the highest dose activity change, negative = cytotoxicity, hits mostly cytotoxic. 410,000 compounds, 0.76% hits. AID 588856; note: potency is the fitted concentration of half-maximal effect
#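 CellTiter-Glo luminescence gave cytotoxicity after 18 hours at 37 degrees C. The cells were HepG2 CAGA-GFP in 1% FBS DMEM, stimulated with 500 pg/mL TGF-beta after compound addition. %Activity was normalised to no-cell wells (complete cell-killing) and DMSO (no toxicity), and curves were fitted and classified.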
# TGFb inhibitor – blocks TGF-b signaling; HepG2 CAGA-GFP TGF-b/SMAD3 reporter, GFP fluorescence, 18 h; TGF-beta stimulated, 500 pg/mL final; Potency, µM (top dose mostly 46.1 µM), for inactives: top-dose activity, negative = inhibition, most hits filed as inhibitors; 410,000 compounds, 1.2% hits; AID 588855; note: potency is the fitted concentration of half-maximal effect; % is set by controls: 0 for no effect and ±100 for the full control effect; nearly all actives have a fitted effect of over 65% in size
#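 Per well, imaged GFP fluorescence of HEPG2 CAGA-GFP cells gives the signal; cells get compound, then TGF-beta (500 pg/mL final), 18 h at 37 degrees C; %Activity versus -TGF-beta and +DMSO controls.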
# * marks the source's active call; other numbers are inactive results; ? = inconclusive; . = no result given; [ ] = another dose, or the depositor's remark. Unless noted, calls come from the whole dose curve; as a rule, active = well fitted curve in the direction sought with a large enough effect; inconclusive = small, poorly fitted or top-dose-only effect, or another doubt; inactive = no such curve, though single readings can be large; an effect the other way counts as inactive or inconclusive.
SMILES,TDP1 block,DT40 TDP1 no CPT,DT40 TDP1 CPT,IL1B secr inh,HepG2 viability,TGFb inhibitor
FC(F)(F)c1cc(CN2CCCC3(CCNCC3)C2)cc(C(F)(F)F)c1,.,18.4µM*,?,.,.,.
CCN(CC(=O)Nc1cccc(S(=O)(=O)N2CCOCC2)c1)Cc1ccccc1,-1.4%,?,?,-4.9,1.9%,-2.2%
CN(C)C(=O)c1ccc(-c2nc(NC3CCNCC3)c3ccccc3n2)cc1,.,-7.3%,-4.1%,.,.,.
c1ccc(-c2ccc(-c3nc(-c4ccccn4)no3)cc2)cc1,-3.9%,10.3µM*,11.6µM*,-3.9,7.08µM*,-6.2%
COc1cc(C(C(=O)NC(C)(C)C)N(Cc2ccccc2)C(=O)c2cnccn2)cc(OC)c1OC (stereo unspecified),5.1%,-5.3%,-0.2%,0.2,1.4%,-9.7%
COc1cccc(-c2nc(-c3ccccc3)c(-c3ccccc3)[nH]2)c1OCC(=O)O,.,-25.1%,-8.2%,10.6,-22.6%,-15.6%
CCC(C)C(NC(=O)c1ccccc1)C(=O)Nc1ccc(S(=O)(=O)Nc2cc(C)nc(C)n2)cc1 (stereo unspecified),2.7%,8.0%,-11.5%,-4.3,-45.5%,0.7%
CCCCN1C(=O)C(=O)N(CC(=O)Nc2cc(S(=O)(=O)N(C)C)ccc2C)C1=O,-5.3%,-2.9%,?,1.3,12.8%,5.7%
CN(Cc1ccccc1)C(=O)c1[nH]cnc1C(=O)NCc1ccc(CNC(=O)OC(C)(C)C)cc1,0.1%,13µM*,?,9.1,-0.2%,?
COC(=O)c1ccc(Oc2nc(N3CCCCC3)nc(N3CCOCC3)n2)cc1,1.1%,-20.2%,-23.1%,-55.3*,-24.5%,-4.1%
Cc1ccc(CCNC(=O)C2CCCN(c3nnc(C)c4c(C)n(-c5ccccc5)nc34)C2)cc1 (stereo unspecified),8.5%,?,23.1µM*,.,-12.7%,5.9%
CCC(O)CNC(=O)NC(=C(Cl)Cl)c1ccc(C)c(F)c1 (stereo unspecified),2.7%,10.3µM*,?,-72.7*,-9.2%,-12.5%
COc1ccc(-n2nc(C(=O)NCCc3cccc(C)c3)c3c4ccccc4n(C)c3c2=O)cc1Cl,2.3%,-7.0%,-7.6%,.,9.2%,4.4%
CCOCCCn1c(C)nc2c(c1=O)c1nc3ccccc3nc1n2CCC1=CCCCC1,3.8%,?,?,-72.7*,-4.3%,12.3%
Cc1cccnc1C(NC(=O)C1CCN(Cc2ccc(Oc3ccccc3)cc2)CC1)c1ccccc1 (stereo unspecified),.,18.4µM*,14.6µM*,?,-40.3%,?
CCOc1cc(C2C(C#N)=C(N)OC(C)=C2C(C)=O)c(Br)c(Br)c1OC(C)C (stereo unspecified),0.1%[56.1 µM],4.61µM*,4.61µM*,0.0,-58.1%,15.8µM*
Cc1nnc(SCC(=O)NC2CC2)n1CC1CCCO1 (stereo unspecified),0.0%,15.0%,-11.1%,-1.3,-8.5%,11.7%
COc1ccc(CCNC(=O)CSc2cn(CCNC(=O)c3cccc(C(F)(F)F)c3)c3ccccc23)cc1OC,3.2%,14.6µM*,20.6µM*,.,-44.1%,?
Cc1nnc(N/N=C/c2c(Cl)cccc2Cl)n1N,4.7%,-16.3%,-6.9%,-104.6*,-171.1%,?
CCN(C(=O)CSC1=Nc2ccccc2C2CC=NN12)C1CCS(=O)(=O)C1 (stereo unspecified),5.4%,?,?,0.0,-10.3%,-10.3%
COC(=O)c1ccc(-c2ccc(C3C4C=CCC(C)C4C(=O)N3Cc3ccccc3)c(F)c2)cc1 (stereo unspecified),2.6%,.,.,.,-3.9%,-14.2%
C[C@@H]1CN(Cc2ccc3c(c2)CN(Cc2nc(-c4ccccc4)cs2)CCO3)C[C@H](C)O1,.,23.1µM*,-7.2%[9.04 µM],.,.,.
Cc1onc(-c2ccc(Cl)cc2)c1-c1ccnn1S(=O)(=O)c1cccc(C(F)(F)F)c1,-2.9%,23.1µM*,?,-19.9,-7.3%,?
COc1ccc(CCNC(=O)CSc2cn(CCNC(=O)c3ccc(OC)c(OC)c3)c3ccccc23)cc1OC,1.9%,23.1µM*,?,.,-14.7%,?
Cc1ccc(S(=O)(=O)N(CC(=O)NCCSCc2ccco2)c2ccc(F)cc2)cc1,2.7%,.,.,.,.,.
SMILES,TDP1 block,DT40 TDP1 no CPT,DT40 TDP1 CPT,IL1B secr inh,HepG2 viability,TGFb inhibitor
C/C(=N\NC(=O)CO/N=C(\C)c1cccs1)c1ccc(N)cc1,1.3%,-3.3%,-4.1%,19.2,-4.2%,1.1%
Cc1ccc2c(C)c(C(=O)N(Cc3ccc(Cl)cc3)C3CCS(=O)(=O)C3)oc2c1 (stereo unspecified),5.3%,?,?,.,6.0%,11.2µM*
COc1ccc(CCNC(=O)C(=O)NCC2OCCN2S(=O)(=O)c2ccc(Cl)cc2)cc1OC (stereo unspecified),.,18.4µM*,?,5.5,-10.3%,-24.5%
CC1CCN(c2oc(-c3cccs3)nc2S(=O)(=O)c2ccccc2)CC1,3.2%,20.6µM*,?,.,-26.1%,?
CCN(CC)CCNC(CC(=O)Nc1ccc(Cl)cc1Cl)C(=O)O (stereo unspecified),2.2%,-6.1%,25.8%,-12.1,-19.0%,-4.2%
O=C1NC[C@H](CCCCN2CCN(CCc3ccc(O)cc3)C(=O)C2=O)N(CCC2CCCCC2)C1=O,.,-19.4%,-5.0%,0.0,.,.
COC(=O)C(Cc1ccccc1)NC(=O)C(CC(C)C)NC(=O)OC(C)(C)C (stereo unspecified),0.6%,-27.0%,-0.2%,18.9,-9.6%,-37.7%
Cc1ccc2nc(CN3CCN(S(=O)(=O)c4ccc(C(C)C)cc4)CC3)oc2c1,-1.2%,-3.5%,-28.3%,.,-31.0%,?
CCOc1cc(C2CC(=O)Nc3cc4c(cc32)OCCO4)ccc1O (stereo unspecified),2.5%,?,18.4µM*,.,-15.1%,-18.6%
COc1ccc([C@H]2CC(=O)C=C(c3ccccc3)C2)cc1OC,1.7%,?,?,?,-20.8%,-12.1%
NS(=O)(=O)c1ccc(N2N=C(c3ccccc3)CC2c2cccc(Cl)c2)cc1 (stereo unspecified),-5.6%[56.1 µM],-22.5%,-27.6%,-70.2*,-109.8%,?
COc1ccc(NS(=O)(=O)c2cccc(C(=O)NCc3ccco3)c2)cc1,.,?,-13.8%,-12.8,1.0%,-10.7%
O=C(c1cc(-c2ccc(Cl)cc2)nc2ccccc12)N1CCC1,0.1%[0.505 µM],16.4µM*,18.4µM*,-7.0,0.0%,-10.7%
O=C(Nc1ccc(N2CCOCC2)cc1)c1cc2c(s1)CCCCC2,3.1%,20.6µM*,23.1µM*,-80.3*,-18.3%,-8.3%
N/C(=N\OC(=O)/C=C/c1ccccc1Cl)c1ccncc1,6.2%,0.5%,-3.4%,-56.3*,-5.2%,3.6%
Cn1cccc1C1C(C#N)=C(N)OC2=C1C(=O)CC(C)(C)C2 (stereo unspecified),1.2%,1.1%,-3.4%,9.5,0.5%,2.1%

# Compound activity deposited in PubChem by National Center for Advancing Translational Sciences (NCATS).
